According to PubChem BioAssay (NCATS):
Records with an inconclusive call do not appear. Activity calls are given as the source filed them. Unless noted, calls follow the shape of the dose curve; as a rule, active = well fitted curve in the direction sought with a large enough effect; inconclusive = small, poorly fitted or top-dose-only effect, or another doubt; inactive = no such curve, though single readings can be large; an effect the other way counts as inactive or inconclusive.

Assays:
[1] = biological target: Lysosomal acid glucosylceramidase (Homo sapiens) (UniProt P04062); experiment: Glucocerebrosidase-p2 (AID 348; in the data active = potency below about 10 µM; also: potency is read from the fitted curve at half-maximal effect); details: purified GBA, blue fluorogenic substrate, 40 min
Sequence of Lysosomal acid glucosylceramidase (Homo sapiens) (P04062 whole entry, looked up): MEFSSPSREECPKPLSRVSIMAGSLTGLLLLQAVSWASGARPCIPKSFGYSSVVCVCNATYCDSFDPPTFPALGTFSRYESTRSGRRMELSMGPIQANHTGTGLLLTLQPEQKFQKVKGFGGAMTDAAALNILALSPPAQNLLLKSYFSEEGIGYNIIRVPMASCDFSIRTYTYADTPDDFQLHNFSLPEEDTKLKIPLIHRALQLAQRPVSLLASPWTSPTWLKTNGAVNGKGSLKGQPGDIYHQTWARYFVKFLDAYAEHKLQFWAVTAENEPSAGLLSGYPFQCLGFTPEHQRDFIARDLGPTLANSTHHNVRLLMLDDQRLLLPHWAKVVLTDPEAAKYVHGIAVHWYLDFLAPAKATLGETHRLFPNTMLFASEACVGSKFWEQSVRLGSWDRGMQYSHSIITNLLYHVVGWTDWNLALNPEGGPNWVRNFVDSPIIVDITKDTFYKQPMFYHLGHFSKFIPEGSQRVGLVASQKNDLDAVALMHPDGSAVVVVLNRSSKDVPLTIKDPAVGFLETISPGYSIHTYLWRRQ
Procedure, shortened: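 Compounds titrated from 0.6 nM upwards against 0.2 nM enzyme in pH 5.9 citric acid/KH2PO4, taurocholate, tween-20; blue fluorogenic substrate 80 uM, 40 min room temperature, stopped and read Ex 365/Em 440 for AC50.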

[2] = AP1 Signaling Pathway (AID 357; active = well fitted curve in either direction with a large enough effect, not every such curve was filed as active;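 also: ME-180 reporter cells stimulated with EGF at its EC50 level; % is scaled to controls: 0 for no effect and ±100 for the full control effect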); details: ME-180 AP-1-bla reporter, EGF-induced, beta-lactamase ratio, 5 h; at 7.69 µM (top of the series) unless noted
Procedure, shortened: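 In this screen, ME-180 cells in Opti-MEM with 0.5% dialyzed FBS received EC50 EGF and compound titrations for 5 h. AP-1 reporter beta-lactamase was detected via CCF4 ratio, giving AC50 for positive and negative modulators.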

[3] = biological target: Cytochrome P450 1A2 (Homo sapiens) (UniProt P05177); experiment: p450-cyp1a2 (AID 410; calls by dose curve; also: potency is read from the fitted curve at half-maximal effect); details: recombinant CYP1A2, luciferin-ME demethylation, luminescence; series mostly up to 57 µM
Sequence of Cytochrome P450 1A2 (Homo sapiens) (P05177 whole entry, looked up): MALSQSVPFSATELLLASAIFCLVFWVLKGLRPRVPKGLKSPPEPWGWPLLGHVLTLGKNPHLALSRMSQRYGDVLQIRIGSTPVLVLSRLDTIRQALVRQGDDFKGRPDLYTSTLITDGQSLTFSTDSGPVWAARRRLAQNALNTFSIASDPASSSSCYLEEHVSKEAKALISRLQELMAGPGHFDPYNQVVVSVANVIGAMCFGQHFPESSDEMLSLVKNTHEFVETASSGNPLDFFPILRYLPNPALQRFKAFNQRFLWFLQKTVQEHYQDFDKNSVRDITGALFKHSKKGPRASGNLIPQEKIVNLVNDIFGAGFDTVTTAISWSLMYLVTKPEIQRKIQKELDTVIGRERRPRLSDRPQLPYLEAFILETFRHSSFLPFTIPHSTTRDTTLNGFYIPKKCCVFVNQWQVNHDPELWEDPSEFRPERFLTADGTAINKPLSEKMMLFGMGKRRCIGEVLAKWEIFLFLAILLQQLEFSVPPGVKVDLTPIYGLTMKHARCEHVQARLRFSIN
Procedure, shortened: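 Human CYP1A2 (20nM) demethylated Luciferin-ME at its Km (100uM) in 100mM KPO4. After 10 min compound preincubation, NADPH regeneration ran the reaction 60 min at room temperature. Luciferin was read by luminescence, normalized to 57 uM furafylline.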

[4] = NFAT Signaling Pathway (AID 444; active = well fitted curve in either direction with a large enough effect, not every such curve was filed as active;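 also: carbachol stimulus at about its EC50 of 1 µM final; % is scaled to controls: 0 for no effect and ±100 for the full control effect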); details: Jurkat NFAT-bla M1, carbachol, beta-lactamase ratio, 5 h; at 7.69 µM (top of the series) unless noted
Procedure, shortened: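 Read-out: CCF4 FRET ratio (460 nm/530 nm) after 1 h RT dye loading, used for %activity and AC50 from titration series. Cells: Jurkat NFAT-β-lactamase/M1 line, treated with compound plus 1 uM carbachol for 5 h, 37 °C.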

[5] = Stat Signaling Pathway (AID 446; active = well fitted curve in either direction with a large enough effect, not every such curve was filed as active;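 also: ME-180 cervical cancer cells given 40 pM IL-6 alongside compound; SIE-controlled beta-lactamase reporter measured as 460/530 nm FRET emission ratio; % is scaled to controls: 0 for no effect and ±100 for the full control effect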); details: ME-180 SIE beta-lactamase reporter, IL-6 stimulated, 5 h; at 7.69 µM (top of the series) unless noted
Procedure, shortened: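 Screening format detects activators and inhibitors alike: ME-180 SIE-bla cells stimulated at 40 pM IL-6 for 5 hrs with compound, then dual-emission beta-lactamase read at 405 nm excitation.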

[6] = biological target: Glucocorticoid receptor (Homo sapiens) (UniProt P04150); experiment: GR-EFC Redistribution (AID 451; calls by dose curve; also: potency is read from the fitted curve at half-maximal effect); details: CHO-K1 GR-EFC translocation, beta-gal luminescence, 2 h
Sequence of Glucocorticoid receptor (Homo sapiens) (P04150 whole entry, looked up, the tested form may be a part): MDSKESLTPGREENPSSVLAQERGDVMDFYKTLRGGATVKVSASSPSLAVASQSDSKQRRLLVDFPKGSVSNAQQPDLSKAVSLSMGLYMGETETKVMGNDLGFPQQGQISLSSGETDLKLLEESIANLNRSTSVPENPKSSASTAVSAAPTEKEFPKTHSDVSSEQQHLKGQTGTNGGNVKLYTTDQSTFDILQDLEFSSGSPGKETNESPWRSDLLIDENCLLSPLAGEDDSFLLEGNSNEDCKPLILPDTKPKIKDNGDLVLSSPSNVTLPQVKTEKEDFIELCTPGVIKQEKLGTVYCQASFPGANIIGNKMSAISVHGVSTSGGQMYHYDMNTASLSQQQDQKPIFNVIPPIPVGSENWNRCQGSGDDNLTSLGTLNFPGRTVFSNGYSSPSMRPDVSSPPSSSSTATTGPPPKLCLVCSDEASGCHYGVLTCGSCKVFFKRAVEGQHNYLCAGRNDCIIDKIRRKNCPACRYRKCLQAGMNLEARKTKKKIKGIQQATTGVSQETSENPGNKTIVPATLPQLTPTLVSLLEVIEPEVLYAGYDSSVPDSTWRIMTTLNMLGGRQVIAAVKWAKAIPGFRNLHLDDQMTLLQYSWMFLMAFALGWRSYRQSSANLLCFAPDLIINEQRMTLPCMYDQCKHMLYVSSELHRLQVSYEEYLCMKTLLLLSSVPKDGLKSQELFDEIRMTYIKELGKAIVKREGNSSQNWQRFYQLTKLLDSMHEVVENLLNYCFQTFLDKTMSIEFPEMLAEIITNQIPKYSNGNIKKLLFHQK
Procedure, shortened: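 Translocation of GR-ED fusion to nuclear EA restores b-gal, read by luminescence after 1 h room-temperature detection. Engineered CHO-K1 biosensor cells, 1,000/well, exposed 2 h at 37 C to titrations up to 46 uM final.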

[7] = biological target: Mitogen-activated protein kinase 10 (Mus musculus) (UniProt Q61831); experiment: JNK3 AlphaScreen Assay (AID 530; active = well fitted curve in either direction with a large enough effect, not every such curve was filed as active;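 also: kinase came from lysate of stimulated human HepG2 cells; signal reports phosphorylation of biotinylated GST-cJun 1-79 at Ser73 with 10 µM ATP; % is scaled to controls: 0 for no effect and ±100 for the full control effect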); details: JNK3 lysate, c-Jun phosphorylation; series mostly up to 57.1 µM
Procedure, shortened: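 Room-temperature AlphaScreen kinase assay; pre-activated HepG2 lysate as JNK3 source, biotin-GST-cJun(1-79) substrate, 10 uM ATP, compound 15 min preincubation.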

[8] = biological target: Cytochrome P450 3A4 (Homo sapiens) (UniProt P08684); experiment: qHTS Assay for Activators of Cytochrome P450 3A4 (AID 885); details: recombinant CYP3A4, Luciferin-PPXE luminescence, 60 min; series mostly up to 57.1 µM; also: nearly all actives have a fitted effect of over 65% in size; also: potency is read from the fitted curve at half-maximal effect
Sequence of Cytochrome P450 3A4 (Homo sapiens) (P08684 whole entry, looked up): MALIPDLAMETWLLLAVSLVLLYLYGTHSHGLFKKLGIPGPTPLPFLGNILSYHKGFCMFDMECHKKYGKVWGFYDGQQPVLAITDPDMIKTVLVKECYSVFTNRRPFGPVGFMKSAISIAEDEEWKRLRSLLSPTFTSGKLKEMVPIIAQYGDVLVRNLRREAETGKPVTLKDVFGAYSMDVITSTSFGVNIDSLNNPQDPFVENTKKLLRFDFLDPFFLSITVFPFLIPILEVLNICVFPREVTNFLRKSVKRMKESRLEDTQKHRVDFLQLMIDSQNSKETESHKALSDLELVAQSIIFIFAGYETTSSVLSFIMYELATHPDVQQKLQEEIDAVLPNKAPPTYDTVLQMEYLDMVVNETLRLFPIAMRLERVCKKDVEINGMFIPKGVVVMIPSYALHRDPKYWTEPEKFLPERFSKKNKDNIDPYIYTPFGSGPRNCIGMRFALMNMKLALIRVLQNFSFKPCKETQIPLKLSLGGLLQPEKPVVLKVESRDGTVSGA
Procedure, shortened: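 Steps: enzyme/substrate mix dispensed; compound added, 10 min RT; NADPH regeneration solution added, 60 min RT; luciferin detection buffer stops reaction; 20 min later luminescence measured.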

[9] = qHTS Assay for Lipid Storage Modulators (AID 1519; calls by dose curve); details: Drosophila S3 cells, BODIPY lipid droplet/cell ratio, laser cytometry, cells loaded with oleic acid; for activity change, negative = inhibition: at 57.5 µM (top of the series)
Procedure, shortened: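 Cells seeded at 5,000 per well were treated with compounds over a concentration series and loaded with oleic acid (400 uM, as added). Lipid droplet fluorescence (488 nm excitation, 500-530 nm channel) was read by laser-scanning cytometry and normalized to 20 uM Triacsin C.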

[10] = biological target: Dual specificity protein kinase CLK4 (Homo sapiens) (UniProt Q9HAZ1); experiment: qHTS Assay for Inhibitors of CDC-like Kinase 4 (Kinase-Glo Assay) (AID 1770); details: recombinant Clk4, Kinase-Glo ATP depletion luminescence; series mostly up to 66.7 µM; also: nearly all actives have a fitted effect of over 65% in size; also: potency is read from the fitted curve at half-maximal effect
Sequence of Dual specificity protein kinase CLK4 (Homo sapiens) (Q9HAZ1 whole entry, looked up): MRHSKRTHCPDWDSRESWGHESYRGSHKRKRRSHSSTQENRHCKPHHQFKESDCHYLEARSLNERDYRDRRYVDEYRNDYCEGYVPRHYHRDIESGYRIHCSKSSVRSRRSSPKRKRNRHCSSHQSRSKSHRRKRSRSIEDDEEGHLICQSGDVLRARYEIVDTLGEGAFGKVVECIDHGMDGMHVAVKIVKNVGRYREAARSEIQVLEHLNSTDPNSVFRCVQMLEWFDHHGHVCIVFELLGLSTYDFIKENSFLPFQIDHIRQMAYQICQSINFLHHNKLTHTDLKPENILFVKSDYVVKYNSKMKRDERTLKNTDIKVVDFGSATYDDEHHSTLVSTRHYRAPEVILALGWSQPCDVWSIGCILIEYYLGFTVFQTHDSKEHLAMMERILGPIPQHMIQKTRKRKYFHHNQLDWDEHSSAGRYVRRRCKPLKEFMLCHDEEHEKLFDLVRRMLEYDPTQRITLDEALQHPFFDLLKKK
Procedure, shortened: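 Recombinant human Clk4 (25 nM) phosphorylated RS repeat peptide (100 uM) with 1 uM ATP in Tris pH 7.5/MgCl2/EGTA/DTT/Triton buffer for 4.5 h at room temperature. Residual ATP was quantified by Kinase-Glo luciferase luminescence.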

[11] = biological target: Dual specificity protein kinase CLK4 (Homo sapiens) (UniProt Q9HAZ1); experiment: qHTS Assay for Inhibitors of CDC-like Kinase 4 (ADP-Glo Assay) (AID 1771); details: recombinant CLK4, ADP-Glo luminescence; series mostly up to 80 µM; also: nearly all actives have a fitted effect of over 70% in size; also: potency is read from the fitted curve at half-maximal effect
Procedure, shortened: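 Clk4 (25 nM) was incubated 1 hr at room temperature with 100 uM RS repeat peptide and 1 uM ATP in buffer with 2 mM MgCl2, 0.5 mM EGTA, 2.5 mM DTT. ADP formed was quantified by ADP-Glo luminescence.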

[12] = biological target: Dual specificity protein kinase CLK4 (Homo sapiens) (UniProt Q9HAZ1); experiment: qHTS Assay for Inhibitors of CDC-like Kinase 4 (ADP-FP Assay) (AID 1795); details: Transcreener ADP fluorescence polarization; series mostly up to 50 µM; also: % is scaled to controls: 0 for no effect and ±100 for the full control effect; nearly all actives have a fitted effect of over 60% in size
Procedure, shortened: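 Recombinant human Clk4 (6.25 nM) phosphorylated RS repeat peptide (100 uM) with 1 uM ATP in Tris pH 7.5/MgCl2/EGTA/DTT/Triton buffer for one hour. ADP was quantified by Transcreener competitive fluorescence polarization against an ADP calibration curve.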

[13] = Primary qHTS for small molecule stabilizers of the endoplasmic reticulum resident proteome: Secreted ER Calcium Modulated Protein (SERCaMP) assay (AID 1508630); details: SH-SY5Y GLuc-SERCaMP (Gaussia luciferase released on ER calcium loss) secretion, thapsigargin, luminescence; series mostly up to 38.4 µM; also: % is scaled to controls: 0 for no effect and ±100 for the full control effect
Procedure, shortened: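 GLuc-SERCaMP-expressing SH-SY5Y cells, pretreated 16 h with compound, are challenged with thapsigargin to empty ER calcium stores; after 4 h, coelenterazine is added directly to the medium and luminescence is imaged.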

[14] = biological target: Glucocorticoid receptor (Homo sapiens) (UniProt P04150); experiment: GR-GFP Redistribution (AID 450;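 active = compounds whose dose series gives a full or clear partial fitted curve of increased nuclear translocation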; also: potency is read from the fitted curve at half-maximal effect); details: U2OS GR-GFP nuclear translocation, laser cytometry, 2 h
[15] = biological target: 3',5'-cyclic-AMP phosphodiesterase 4B (Homo sapiens) (UniProt Q07343); experiment: qHTS Assay for Inhibitors of PDE-IV (AID 607; active = well fitted activation curve with a large enough effect in the main read-out, with a control signal flat, not every such curve was filed as active; also: % of control where 0% means no effect); details: HEK293 ACTOne CNG channel cells, membrane potential fluorescence; series mostly up to 22.9 µM
Sequence of 3',5'-cyclic-AMP phosphodiesterase 4B (Homo sapiens) (Q07343 whole entry, looked up): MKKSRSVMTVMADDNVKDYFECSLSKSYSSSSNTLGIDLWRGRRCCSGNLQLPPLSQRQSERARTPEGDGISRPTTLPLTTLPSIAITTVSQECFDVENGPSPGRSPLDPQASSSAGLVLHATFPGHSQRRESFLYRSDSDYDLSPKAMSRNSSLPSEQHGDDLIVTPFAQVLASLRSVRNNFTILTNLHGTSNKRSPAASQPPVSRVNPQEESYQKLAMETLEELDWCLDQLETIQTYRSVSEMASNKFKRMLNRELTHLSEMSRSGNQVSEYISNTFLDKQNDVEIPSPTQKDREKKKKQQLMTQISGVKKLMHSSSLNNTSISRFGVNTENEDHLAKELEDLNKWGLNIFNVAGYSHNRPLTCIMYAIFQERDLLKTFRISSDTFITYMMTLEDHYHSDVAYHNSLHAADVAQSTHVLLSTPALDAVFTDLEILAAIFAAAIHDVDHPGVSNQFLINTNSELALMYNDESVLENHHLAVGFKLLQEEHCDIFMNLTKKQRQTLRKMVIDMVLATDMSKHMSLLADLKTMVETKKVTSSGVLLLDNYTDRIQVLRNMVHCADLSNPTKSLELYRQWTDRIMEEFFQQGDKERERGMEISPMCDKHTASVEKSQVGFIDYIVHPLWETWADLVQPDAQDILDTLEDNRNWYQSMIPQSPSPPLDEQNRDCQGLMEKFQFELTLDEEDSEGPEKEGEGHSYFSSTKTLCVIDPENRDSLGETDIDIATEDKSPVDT
Procedure, shortened: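 The readout is membrane depolarisation from a cAMP-sensing CNG channel, detected with a potential dye at ex 535/em 590. Cells were HEK293-derived (endogenous PDE-IV) at 1000 cells/well, titrated up to 22.9 uM final.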

[16] = biological target: Cytochrome P450 3A4 (Homo sapiens) (UniProt P08684); experiment: qHTS Assay for Inhibitors and Substrates of Cytochrome P450 3A4 (AID 884); details: recombinant CYP3A4, Luciferin-PPXE luminescence; series mostly up to 57.1 µM; also: nearly all actives have a fitted effect of over 50% in size; also: potency is read from the fitted curve at half-maximal effect
Procedure, shortened: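 20 nM human CYP3A4 with 25 uM Luciferin-PPXE (at KM) in 200 mM KPO4, preincubated 10 min with compound; NADPH regeneration started a 60 min RT reaction. Luciferin detected by luminescence, normalized to 57 uM ketoconazole as full inhibition.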

[17] = biological target: Ubiquitin carboxyl-terminal hydrolase 1 (Homo sapiens) (UniProt O94782); experiment: Inhibitors of USP1/UAF1: Pilot qHTS (AID 504865); details: purified USP1/UAF1, Ub-rhodamine cleavage fluorescence; series mostly up to 54.9 µM;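 also: rhodamine fluorescence freed from ubiquitin-rhodamine substrate followed over time; top concentration of the series differs between compounds; % is scaled to controls: 0 for no effect and ±100 for the full control effect; nearly all actives have a fitted effect of over 35% in size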
Sequence of Ubiquitin carboxyl-terminal hydrolase 1 (Homo sapiens) (O94782 whole entry, looked up): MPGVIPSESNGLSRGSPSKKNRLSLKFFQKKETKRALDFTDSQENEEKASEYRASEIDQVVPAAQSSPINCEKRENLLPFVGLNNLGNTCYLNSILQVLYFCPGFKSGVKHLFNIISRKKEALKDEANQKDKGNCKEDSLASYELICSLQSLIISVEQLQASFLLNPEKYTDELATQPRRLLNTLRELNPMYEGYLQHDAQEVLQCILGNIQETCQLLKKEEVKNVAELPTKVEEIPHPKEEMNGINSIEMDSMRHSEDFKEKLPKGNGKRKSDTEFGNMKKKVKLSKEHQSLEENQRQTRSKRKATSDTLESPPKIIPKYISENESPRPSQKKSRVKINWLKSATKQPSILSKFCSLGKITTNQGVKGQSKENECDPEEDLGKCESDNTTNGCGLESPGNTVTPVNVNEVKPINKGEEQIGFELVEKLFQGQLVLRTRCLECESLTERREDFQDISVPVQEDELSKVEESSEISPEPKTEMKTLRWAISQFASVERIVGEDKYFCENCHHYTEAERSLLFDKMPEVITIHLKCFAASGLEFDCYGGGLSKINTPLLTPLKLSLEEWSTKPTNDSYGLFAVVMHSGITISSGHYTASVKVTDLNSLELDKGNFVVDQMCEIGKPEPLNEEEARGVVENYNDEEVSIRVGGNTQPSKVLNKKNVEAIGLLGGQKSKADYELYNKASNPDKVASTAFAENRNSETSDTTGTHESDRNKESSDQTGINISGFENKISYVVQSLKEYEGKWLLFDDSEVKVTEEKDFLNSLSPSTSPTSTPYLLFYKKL
Procedure, shortened: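 USP1/UAF1 complex (1nM) preincubated with compound 15 min at room temperature, then Ub-Rho substrate (150nM final) added. Fluorescence read kinetically at 480/540 nm, 6 reads every 60 seconds. Buffer: 50mM HEPES pH 7.8, 0.5mM EDTA, 0.1 mg/ml BSA, 1mM TCEP, 0.01% Tween-20.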

[18] = qHTS Assay for Identification of Small Molecule Agonists for Hypoxia Response Element Signaling Pathway (AID 914; active = well fitted activation curve with a large enough effect in the signal ratio, with a control signal flat, not every such curve was filed as active; the % refers to the signal ratio; also: % of control where 0% means no effect); details: ME-180 (cervical carcinoma) HRE-bla reporter, beta-lactamase ratio, CoCl2, 17 h; activation: stronger effect = higher value
Procedure, shortened: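 Positive modulation of EC50 CoCl2-induced hypoxia response element signaling is measured in ME-180 cells with a beta-lactamase reporter. Compounds are titrated, incubation runs 17 hours, and %Activity derives from the blue/green ratio.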

[19] = biological target: Cytochrome P450 2C9 (Homo sapiens) (UniProt P11712); experiment: qHTS Assay for Inhibitors and Substrates of Cytochrome P450 2C9 (AID 883); details: recombinant CYP2C9, luciferin-H luminescence, 60 min; series mostly up to 57.1 µM; also: % is scaled to controls: 0 for no effect and ±100 for the full control effect; nearly all actives have a fitted effect of over 60% in size
Procedure, shortened: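 Inhibition of CYP2C9 is scored as loss of luminescence, with 57uM sulphaphenazole defining 100% inhibition. Substrate Luciferin-H is used at 100uM, equal to its KM; enzyme at 10nM in 25mM KPO4, 60 min at 37C with NADPH regeneration.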

[20] = biological target: Cytochrome P450 2C19 (Homo sapiens) (UniProt P33261); experiment: qHTS Assay for Inhibitors and Substrates of Cytochrome P450 2C19 (AID 899); details: recombinant CYP2C19, luciferin-H EGE luminescence; series mostly up to 57.1 µM; also: potency is read from the fitted curve at half-maximal effect; nearly all actives have a fitted effect of over 60% in size
Sequence of Cytochrome P450 2C19 (Homo sapiens) (P33261 whole entry, looked up): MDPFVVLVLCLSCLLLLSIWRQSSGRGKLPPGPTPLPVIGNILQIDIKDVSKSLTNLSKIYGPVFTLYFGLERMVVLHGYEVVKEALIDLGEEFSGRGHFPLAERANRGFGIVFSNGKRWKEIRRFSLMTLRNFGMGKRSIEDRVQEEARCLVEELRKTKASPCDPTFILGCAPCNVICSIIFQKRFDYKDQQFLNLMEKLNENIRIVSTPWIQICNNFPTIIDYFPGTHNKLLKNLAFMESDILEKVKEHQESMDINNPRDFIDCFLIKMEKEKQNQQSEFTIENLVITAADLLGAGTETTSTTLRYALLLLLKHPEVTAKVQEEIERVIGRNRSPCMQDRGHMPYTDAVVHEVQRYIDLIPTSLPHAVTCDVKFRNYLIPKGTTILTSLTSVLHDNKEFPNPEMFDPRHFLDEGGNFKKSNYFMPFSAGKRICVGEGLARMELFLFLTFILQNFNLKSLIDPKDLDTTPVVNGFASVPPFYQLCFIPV
Procedure, shortened: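 5nM enzyme + 10uM Luciferin-H EGE (=KM), 50mM KPO4; cpd pin-transferred, 10 min 37C; NADPH regen, 60 min 37C; stopped w/ luciferin detection reagent, 20 min; luminescence. Normalized to 57uM ketoconazole (AC100).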

[21] = measured here: cell count channel max response
[22] = measured here: lipid channel max response

CN(C)Cc1ccccc1-c1nc(NCc2cccs2)c2ccccc2n1
15.9%: max response [9, 22]
inactive: Potency [1] > 11.4 µM | activity change, negative = inhibition [2] 25.7% | activity change, negative = inhibition [4] -24.9% | activity, negative = inhibition [5] 15.6% | Potency [6] > 46 µM | outcome [7] | Potency [8] | activity change, negative = inhibition [9] -0.128% | Potency [10] | Potency [11] | Potency [12] | Potency [13]
16.9%: max response [9, 21]
active: Potency [3] 1 µM

Cc1ccccc1-c1cc(N(C)C)ncn1
26.4%: max response [9, 22]
inactive: Potency [1] > 11.4 µM | activity change, negative = inhibition [2] -2.87% | activity change, negative = inhibition [4] -0.723% | activity, negative = inhibition [5] 7.1% | Potency [14] > 46 µM | outcome [7] | Potency [15] | Potency [16] | activity change, negative = inhibition [9] 6.31% | Potency [10] | Potency [11] | Potency [12] | Potency [17] | Potency [13]
active: Potency [3] 2 µM | Potency [8] 15.8 µM
20.2%: max response [9, 21]

O=c1c(-c2ccc(F)cc2)nc2cnc(N3CCNCC3)nc2n1Cc1ccc(F)cc1
inactive: Potency [1] > 11.4 µM | Potency [14] > 9.22 µM | Potency [6] > 46 µM | outcome [7] | Potency [15] | Potency [8] | activity change, negative = inhibition [9] 2.38% | Potency [10] | Potency [11] | Potency [12] | Potency [17] | Potency [13]
7.95%: max response [9, 21]
active: activity change, negative = inhibition [2] 115% [activator] | Potency [3] 15.8 µM | activity change, negative = inhibition [4] 163% [activator] | Potency [16] 7.94 µM
9.79%: max response [9, 22]

Cn1c(=O)c(-c2cccs2)nc2cnc(N3CCOCC3)nc21
16.5%: max response [9, 22]
14.1%: max response [9, 21]
active: Potency [3] 5.01 µM
inactive: Potency [1] > 11.4 µM | activity change, negative = inhibition [2] -14% | activity change, negative = inhibition [4] -9.83% | activity, negative = inhibition [5] -4.84% | Potency [14] > 9.22 µM | Potency [6] > 46 µM | outcome [7] | activation [18] 11.8% | activity change, negative = inhibition [9] 5.09% | Potency [10] | Potency [11] | Potency [12] | Potency [17] | Potency [13]

CN(C)c1ccc(-c2cc(Nc3ccc(F)cc3)ncn2)cc1
active: Potency [3] 0.398 µM | Potency [20] 2 µM | Potency [10] 11.2 µM | Potency [11] 14.1 µM
-11.3%: max response [9, 21]
inactive: Potency [1] > 11.4 µM | activity change, negative = inhibition [2] -18.2% | activity change, negative = inhibition [4] -8.8% | activity, negative = inhibition [5] -12% | Potency [14] > 46 µM | Potency [6] > 46 µM | outcome [7] | Potency [15] | activity change, negative = inhibition [19] 8.7% [at 2.29 µM] | Potency [8] | activity change, negative = inhibition [9] 8.67% | Potency [12] | Potency [13]
-0.85%: max response [9, 22]
